In PubChem BioAssay (Tox21):
Records with an inconclusive call do not appear. Calls of active or inactive are those of the source. Unless noted, the call rests on the fitted dose curve.

Columns and labels:
[1] = qHTS assay to identify small molecule agonists of the sonic hedgehog signaling (Shh) pathway (AID 1259368);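 further: NIH/3T3-derived 3T3Gli1-Luc cells carrying a stable Gli1-driven firefly luciferase reporter; series mostly up to about 92 µM; nearly all actives have a fitted effect of over 15% in size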
Procedure, shortened: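 A Gli1 transcriptional response element controlled firefly luciferase in 3T3Gli1-Luc cells. Compounds and a positive control were added 4 hr after plating, and cells were incubated a further 24 hr at 37 C before luminescence detection.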

[2] = qHTS assay to identify small molecule antagonists of the sonic hedgehog signaling (Shh) pathway (AID 1259369); further: nearly all actives have a fitted effect of over 45% in size
Procedure, shortened: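 For antagonist detection, the reporter line received test compounds together with conditioned medium, incubated 24hr at 37 C, 5% CO2, then luminescence was recorded following 30min room-temperature luciferase reagent incubation.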

[3] = molecular target: Estrogen receptor beta (Homo sapiens) (UniProt Q92731); assay: qHTS assay to identify small molecule agonists of the estrogen receptor beta (ER-beta) signaling pathway (AID 1259377; active means well fitted activation curve with a large enough effect in the signal ratio in the repeat runs, not every such curve was filed as active; the % refers to the signal ratio)
Procedure, shortened: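 Reporter cells (HEK293T, ER-beta-UAS-bla) receive compounds or DMSO after a 6 hr pre-incubation. They then incubate 16 hr at 37C/5% CO2, and fluorescence from LiveBLAzer B/G substrate is measured after 2 hours at room temperature.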

[4] = molecular target: Estrogen receptor beta (Homo sapiens) (UniProt Q92731); assay: qHTS assay to identify small molecule antagonists of the estrogen receptor beta (ER-beta) signaling pathway (AID 1259378; active means well fitted inhibition curve with a large enough effect in the signal ratio in the repeat runs, not every such curve was filed as active; the % refers to the signal ratio)
Procedure, shortened: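 Antagonist mode: compounds added to beta-lactamase reporter HEK293T ER-beta-UAS cells stimulated with E2 (1nM final), 16 hr at 37C. LiveBLAzer B/G FRET substrate, 2 hours room temperature, fluorescence read-out.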

[5] = qHTS assay to identify small molecule agonists of the androgen receptor (AR) signaling pathway in the presence of an antagonist - cell viability counter screen (AID 1259379; active means well fitted curve in the direction sought with a large enough effect in the repeat runs; an effect the other way counts as inactive or inconclusive;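 further: MDA-kb2 human breast cancer cells carrying an MMTV luciferase reporter; series mostly up to about 92 µM; nearly all actives have a fitted effect of over 25% in size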)
Procedure, shortened: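 Seed MDA-kb2 at 3,000 cells/well; incubate 5 hr, 37C, 0% CO2. Add nilutamide to 3.0uM final, then pin compounds at 15 concentrations. Incubate 16 hr. Add CellTiter-Fluor at 15 hr, read fluorescence after 1 hr.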

[6] = qHTS assay to identify small molecule agonists of the estrogen receptor beta (ER-beta) signaling pathway - cell viability counter screen (AID 1259380; active means well fitted curve in the direction sought with a large enough effect in the repeat runs; an effect the other way counts as inactive or inconclusive; further: nearly all actives have a fitted effect of over 30% in size)
Procedure, shortened: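 CellTiter-Glo read, 30 min RT, same wells as bla assay; cells ER-beta-UAS-bla HEK293T; 16 hr compound, 37C; medium 2% charcoal-stripped FBS.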

[7] = qHTS assay to identify small molecule antagonists of the estrogen receptor beta (ER-beta) signaling pathway - cell viability counter screen (AID 1259382; active means well fitted curve in the direction sought with a large enough effect in the repeat runs; an effect the other way counts as inactive or inconclusive;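 further: HEK293T cells carrying ER-beta-UAS-bla reporter stimulated with estradiol; series mostly up to about 92 µM; nearly all actives have a fitted effect of over 55% in size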)
Procedure, shortened: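 In this multiplexed counter screen, cells were seeded at 2,000 per well in medium with 2% charcoal-stripped FBS and incubated 6 hr before compound and 1nM final E2 were added. Sixteen hours later, ATP-based luminescence reported viability.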

[8] = molecular target: Estrogen receptor (Homo sapiens) (UniProt P03372); assay: qHTS assay to identify small molecule agonists of the estrogen receptor alpha (ER-alpha) signaling pathway in the presence of an antagonist (AID 1259383); further: top concentration of the series differs between compounds; nearly all actives have a fitted effect of over 15% in size
Procedure, shortened: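 Stably transfected VM7Luc4E2 reporter cells, kept 5 days in charcoal-stripped serum, received ICI-182,780 at 10.0nM final before compound addition. Following 22hr incubation at 37C and 5% CO2, luciferase signal was read by luminescence.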

[9] = qHTS assay to identify small molecule agonists or antagonists of the thyroid stimulating hormone receptor (TSHR) signaling pathway - wild type cell line counter screen (AID 1259384)
Procedure, shortened: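 Counter screen in untransfected Hek293: compounds (15-point titration, triplicate) plus phosphodiesterase inhibitor Ro20-1724 added after 18 h plating; 30 min RT. Intracellular cAMP via competitive d2/cryptate immunoassay, 1 h incubation.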

[10] = molecular target: Thyrotropin receptor (Homo sapiens) (UniProt P16473); assay: qHTS assay to identify small molecule antagonists of the thyroid stimulating hormone receptor (TSHR) signaling pathway (AID 1259385); further: nearly all actives have a fitted effect of over 20% in size
Procedure, shortened: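 Antagonist mode: compound-treated TSHR-expressing HEK293 cells were stimulated with 1.5 ng/mL TSH (final) in presence of Ro20-1724 for 30 min at RT. HTRF cAMP detection after 1 h; each compound tested at 15 concentrations, triplicate.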

[11] = qHTS assay to identify small molecule agonists of the estrogen receptor alpha (ER-alpha) signaling pathway in the presence of an antagonist - cell viability counter screen (AID 1259386; active means well fitted curve in the direction sought with a large enough effect in the repeat runs; an effect the other way counts as inactive or inconclusive;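 further: series mostly up to about 92 µM; cells exposed to compounds for 22 h at 37 °C before the viability read; nearly all actives have a fitted effect of over 30% in size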)
Procedure, shortened: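 Viability counter screen using VM7Luc4E2 (full-length ER-alpha, four ERE-luciferase). The cells were treated with compounds alongside ICI-182,780 10.0nM for 22hr, and live-cell protease fluorescence was quantified with CellTiter-Fluor.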

[12] = molecular target: Progesterone receptor (Homo sapiens) (UniProt P06401); assay: qHTS assay to identify small molecule agonists of the progesterone receptor (PR) signaling pathway (AID 1346784); further: nearly all actives have a fitted effect of over 30% in size
Procedure, shortened: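 Reporter assay, GripTite PR-UAS-bla HEK 293T cells: 16 hr exposure to DMSO-dissolved compounds at 37C, 5% CO2, in steroid-depleted (2% charcoal-stripped FBS) medium; beta-lactamase measured by FRET fluorescence.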

[13] = molecular target: Progesterone receptor (Homo sapiens) (UniProt P06401); assay: qHTS assay to identify small molecule antagonists of the progesterone receptor (PR) signaling pathway (AID 1346795; active means well fitted inhibition curve with a large enough effect in the signal ratio in the repeat runs, not every such curve was filed as active; the % refers to the signal ratio)
Procedure, shortened: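 Stimulus R5020 at 1 nM final; cells HEK293T PR-UAS-bla; medium with 2% charcoal-stripped FBS; compound exposure 16 hr at 37C, 5% CO2; detection by FRET beta-lactamase substrate, 2 hr, room temperature.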

[14] = qHTS assay to identify small molecule antagonists of the progesterone receptor (PR) signaling pathway - cell viability counter screen (AID 1346798; active means well fitted curve in the direction sought with a large enough effect in the repeat runs; an effect the other way counts as inactive or inconclusive; further: series mostly up to about 92 µM; nearly all actives have a fitted effect of over 50% in size)
Procedure, shortened: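 In the same plates used for the beta-lactamase readout, cell viability of compound- and R5020-treated PR-UAS-bla HEK293T cells (16 hr, 37C) was assessed by CellTiter-Glo luminescence.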

[15] = qHTS assay to identify small molecule agonists of the progesterone receptor (PR) signaling pathway - cell viability counter screen (AID 1346799); further: nearly all actives have a fitted effect of over 45% in size
Procedure, shortened: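 Multiplexed viability read: CellTiter-Glo luminescence, 30 min RT, following LiveBLAzer FRET measurement on PR-UAS-bla HEK293T cells exposed to compounds 16 hr.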

[16] = qHTS assay to identify small molecule antagonists of the TGF-beta/Smad signaling pathway - cell viability counter screen (AID 1346824; active means well fitted curve in the direction sought with a large enough effect in the repeat runs; an effect the other way counts as inactive or inconclusive; further: nearly all actives have a fitted effect of over 50% in size)
Procedure, shortened: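 Cytotoxicity counter-screen run in the same wells as the beta-lactamase Smad reporter read: CellTiter-Glo luminescence after 30 min at room temperature. HEK 293T SBE-bla cells had 5 hr compound exposure at 37 C with TGF-beta1 (0.25 ng/mL stock).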

[17] = qHTS assay to identify small molecule agonists of the TGF-beta/Smad signaling pathway - cell viability counter screen (AID 1346829; active means well fitted curve in the direction sought with a large enough effect in the repeat runs; an effect the other way counts as inactive or inconclusive; further: top concentration of the series differs between compounds; nearly all actives have a fitted effect of over 45% in size)
Procedure, shortened: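 Here the cytotoxicity of library compounds is measured in SBE-bla HEK 293T cells treated for 5 hr, using CellTiter-Glo added to wells already read for the beta-lactamase reporter.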

[18] = qHTS assay to identify small molecule agonists of the TGF-beta/Smad signaling pathway (AID 1346859; active means well fitted activation curve with a large enough effect in the signal ratio in the repeat runs, not every such curve was filed as active; the % refers to the signal ratio; further: series mostly up to about 77 µM)
Procedure, shortened: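 Screening used HEK 293T SBE-bla cells at 4,000/well. Test agents: 5 hr, 37 C. Detection: FRET substrate, 2 hr RT, then excitation 405 nm with emissions at 460 and 530 nm.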

[19] = molecular target: Thyrotropin-releasing hormone receptor (Homo sapiens) (UniProt P34981); assay: qHTS assay to identify small molecule antagonists of the thyrotropin-releasing hormone receptor (TRHR) signaling pathway (AID 1346877; active means well fitted inhibition curve with a large enough effect in the repeat runs, not every such curve was filed as active; further: series mostly up to about 51 µM)
Procedure, shortened: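 Following an 18 h incubation at 37 °C and a 2 h calcium dye load, TRHR-HEK293 cells were exposed to compound (5 min, room temperature) and challenged with TRH, 1 nM final.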

[20] = molecular target: Androgen receptor (Homo sapiens) (UniProt P10275); assay: qHTS assay to identify small molecule agonists of the androgen receptor (AR) signaling pathway in the presence of an antagonist (AID 1259381); further: nearly all actives have a fitted effect of over 15% in size
Procedure, shortened: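 Test compounds at 15 concentrations were incubated for 16hr with MDA-kb2 reporter cells in presence of 3.0uM nilutamide (final). Signal: ONE-Glo luciferase luminescence.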

Measured: Potency

Estrogen receptor (Homo sapiens), sequence (P03372 whole entry, looked up): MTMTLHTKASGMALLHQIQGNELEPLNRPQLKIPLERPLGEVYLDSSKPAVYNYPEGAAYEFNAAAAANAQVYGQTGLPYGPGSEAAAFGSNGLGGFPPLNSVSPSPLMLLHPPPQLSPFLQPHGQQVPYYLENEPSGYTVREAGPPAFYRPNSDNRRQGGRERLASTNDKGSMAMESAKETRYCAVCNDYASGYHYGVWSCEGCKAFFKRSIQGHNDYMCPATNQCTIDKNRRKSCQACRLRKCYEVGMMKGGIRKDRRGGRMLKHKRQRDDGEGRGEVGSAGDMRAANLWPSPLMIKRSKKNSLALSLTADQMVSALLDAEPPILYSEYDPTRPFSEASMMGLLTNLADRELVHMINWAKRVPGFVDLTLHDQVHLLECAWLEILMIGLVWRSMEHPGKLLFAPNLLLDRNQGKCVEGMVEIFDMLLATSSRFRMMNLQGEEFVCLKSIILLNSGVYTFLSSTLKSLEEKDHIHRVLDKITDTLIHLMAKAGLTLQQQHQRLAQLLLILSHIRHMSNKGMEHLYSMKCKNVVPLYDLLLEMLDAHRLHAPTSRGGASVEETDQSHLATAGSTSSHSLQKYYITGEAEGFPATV
Thyrotropin-releasing hormone receptor (Homo sapiens), sequence (P34981 whole entry, looked up): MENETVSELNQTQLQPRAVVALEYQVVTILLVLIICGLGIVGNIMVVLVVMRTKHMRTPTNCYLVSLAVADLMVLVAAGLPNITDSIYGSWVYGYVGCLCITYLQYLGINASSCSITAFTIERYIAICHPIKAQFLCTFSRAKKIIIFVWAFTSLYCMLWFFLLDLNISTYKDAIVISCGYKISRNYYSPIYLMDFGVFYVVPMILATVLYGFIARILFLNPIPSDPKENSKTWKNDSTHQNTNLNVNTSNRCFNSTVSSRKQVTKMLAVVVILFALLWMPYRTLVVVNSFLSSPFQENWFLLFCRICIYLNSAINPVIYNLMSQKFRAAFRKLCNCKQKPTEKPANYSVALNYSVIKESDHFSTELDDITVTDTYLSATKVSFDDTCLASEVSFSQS
Thyrotropin receptor (Homo sapiens), sequence (P16473 whole entry, looked up): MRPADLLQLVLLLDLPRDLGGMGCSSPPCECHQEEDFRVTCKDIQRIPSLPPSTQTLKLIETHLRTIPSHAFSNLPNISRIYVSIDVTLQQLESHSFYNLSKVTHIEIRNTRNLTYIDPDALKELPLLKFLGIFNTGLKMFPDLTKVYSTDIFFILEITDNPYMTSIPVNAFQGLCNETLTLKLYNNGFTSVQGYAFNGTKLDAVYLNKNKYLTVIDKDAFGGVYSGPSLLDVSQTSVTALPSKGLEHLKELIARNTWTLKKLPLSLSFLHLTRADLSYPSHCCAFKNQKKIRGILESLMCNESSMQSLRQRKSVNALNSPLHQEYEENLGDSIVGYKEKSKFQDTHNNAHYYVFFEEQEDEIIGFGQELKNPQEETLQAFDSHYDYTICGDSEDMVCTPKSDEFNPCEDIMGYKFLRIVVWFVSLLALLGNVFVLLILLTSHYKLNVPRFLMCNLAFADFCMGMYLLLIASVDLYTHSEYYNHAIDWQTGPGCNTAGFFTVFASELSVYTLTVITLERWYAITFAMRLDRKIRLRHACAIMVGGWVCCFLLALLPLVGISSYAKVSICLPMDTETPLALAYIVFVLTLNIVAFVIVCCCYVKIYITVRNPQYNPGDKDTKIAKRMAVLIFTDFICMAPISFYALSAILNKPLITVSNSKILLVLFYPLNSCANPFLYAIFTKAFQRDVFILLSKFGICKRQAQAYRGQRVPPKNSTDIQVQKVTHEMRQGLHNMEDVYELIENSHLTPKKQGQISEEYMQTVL
Progesterone receptor (Homo sapiens), sequence (P06401 whole entry, looked up): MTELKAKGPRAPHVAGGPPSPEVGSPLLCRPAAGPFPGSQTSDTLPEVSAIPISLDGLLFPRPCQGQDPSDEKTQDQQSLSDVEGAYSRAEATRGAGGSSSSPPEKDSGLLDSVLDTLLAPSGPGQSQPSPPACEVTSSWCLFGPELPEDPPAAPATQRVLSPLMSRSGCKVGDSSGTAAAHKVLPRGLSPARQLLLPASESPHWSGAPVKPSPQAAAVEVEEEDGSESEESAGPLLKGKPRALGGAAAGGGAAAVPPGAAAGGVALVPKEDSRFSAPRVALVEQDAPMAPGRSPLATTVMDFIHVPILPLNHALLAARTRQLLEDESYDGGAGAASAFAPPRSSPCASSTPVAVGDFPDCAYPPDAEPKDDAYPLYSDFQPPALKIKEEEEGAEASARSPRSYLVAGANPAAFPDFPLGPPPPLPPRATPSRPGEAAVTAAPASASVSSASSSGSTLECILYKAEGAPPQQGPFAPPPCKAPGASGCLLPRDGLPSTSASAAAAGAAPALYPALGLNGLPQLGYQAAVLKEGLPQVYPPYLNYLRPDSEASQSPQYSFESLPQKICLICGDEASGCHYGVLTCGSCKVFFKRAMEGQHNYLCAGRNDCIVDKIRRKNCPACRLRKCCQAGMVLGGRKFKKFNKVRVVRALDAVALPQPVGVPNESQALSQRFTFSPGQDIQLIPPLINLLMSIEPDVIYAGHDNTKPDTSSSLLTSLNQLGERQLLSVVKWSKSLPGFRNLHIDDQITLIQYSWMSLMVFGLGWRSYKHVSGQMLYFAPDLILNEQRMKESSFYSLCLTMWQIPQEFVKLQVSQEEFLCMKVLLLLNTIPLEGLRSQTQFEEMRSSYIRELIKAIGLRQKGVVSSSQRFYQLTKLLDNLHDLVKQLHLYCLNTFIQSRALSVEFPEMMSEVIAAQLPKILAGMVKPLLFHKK
Androgen receptor (Homo sapiens), sequence (P10275 whole entry, looked up): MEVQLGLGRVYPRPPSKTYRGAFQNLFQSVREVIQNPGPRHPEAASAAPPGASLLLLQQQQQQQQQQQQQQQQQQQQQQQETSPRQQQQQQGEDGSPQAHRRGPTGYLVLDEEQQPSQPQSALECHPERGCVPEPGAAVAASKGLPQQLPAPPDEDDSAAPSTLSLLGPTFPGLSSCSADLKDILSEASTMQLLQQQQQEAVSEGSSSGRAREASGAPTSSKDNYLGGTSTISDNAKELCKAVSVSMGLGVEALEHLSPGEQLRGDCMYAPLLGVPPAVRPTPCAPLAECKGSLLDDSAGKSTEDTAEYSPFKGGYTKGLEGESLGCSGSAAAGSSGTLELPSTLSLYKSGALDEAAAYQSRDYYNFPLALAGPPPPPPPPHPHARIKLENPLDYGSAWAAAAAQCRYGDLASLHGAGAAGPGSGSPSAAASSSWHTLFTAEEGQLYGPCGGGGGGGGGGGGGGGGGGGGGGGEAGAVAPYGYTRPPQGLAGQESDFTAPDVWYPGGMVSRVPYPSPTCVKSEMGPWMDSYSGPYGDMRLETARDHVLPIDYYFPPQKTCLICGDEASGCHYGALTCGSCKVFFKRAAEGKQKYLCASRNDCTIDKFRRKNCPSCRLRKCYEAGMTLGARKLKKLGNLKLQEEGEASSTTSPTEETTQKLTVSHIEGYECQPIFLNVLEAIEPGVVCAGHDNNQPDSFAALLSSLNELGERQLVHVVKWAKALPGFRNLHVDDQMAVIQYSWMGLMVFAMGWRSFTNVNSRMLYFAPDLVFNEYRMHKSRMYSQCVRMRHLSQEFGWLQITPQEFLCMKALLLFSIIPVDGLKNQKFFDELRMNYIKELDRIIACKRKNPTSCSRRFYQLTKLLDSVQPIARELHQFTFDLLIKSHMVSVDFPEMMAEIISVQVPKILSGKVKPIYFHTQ
Estrogen receptor beta (Homo sapiens), sequence (Q92731 whole entry, looked up): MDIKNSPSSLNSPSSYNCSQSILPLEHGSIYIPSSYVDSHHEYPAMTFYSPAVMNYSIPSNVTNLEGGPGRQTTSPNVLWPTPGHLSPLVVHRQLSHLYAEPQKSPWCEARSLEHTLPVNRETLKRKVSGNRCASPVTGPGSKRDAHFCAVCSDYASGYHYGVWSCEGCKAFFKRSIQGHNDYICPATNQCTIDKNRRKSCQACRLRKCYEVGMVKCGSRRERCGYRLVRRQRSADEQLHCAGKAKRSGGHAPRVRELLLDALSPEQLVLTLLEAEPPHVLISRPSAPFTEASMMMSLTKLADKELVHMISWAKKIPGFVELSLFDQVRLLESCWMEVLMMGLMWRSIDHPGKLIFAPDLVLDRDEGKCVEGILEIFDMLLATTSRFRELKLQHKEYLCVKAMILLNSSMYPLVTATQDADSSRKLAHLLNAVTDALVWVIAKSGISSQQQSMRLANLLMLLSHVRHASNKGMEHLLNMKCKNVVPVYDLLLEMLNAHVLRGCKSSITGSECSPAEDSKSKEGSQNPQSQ

COc1nc(C)nc(N)n1
inactive: [1] | [2] | [3] | [4] | [5] | [6] | [7] | [8] | [9] | [10] | [11] | [12] | [13] | [14] | [15] | [16] | [17] | [18] | [19]

CC1CCN(CCCC(=O)c2ccc(F)cc2)CC1
inactive: [1] | [2] | [3] | [4] | [5] | [6] | [7] | [8] | [9] | [10] | [11] | [12] | [13] | [14] | [15] | [16] | [17] | [18] | [19]

CCO[Si](C)(OCC)OCC
inactive: [1] | [2] | [3] | [4] | [5] | [6] | [7] | [8] | [9] | [10] | [11] | [12] | [13] | [14] | [15] | [16] | [18] | [19]

CC1(C)SC(C)(C)SC(C)(C)S1
inactive: [1] | [2] | [3] | [4] | [5] | [6] | [20] | [7] | [8] | [10] | [11] | [12] | [13] | [14] | [15] | [16] | [17] | [18]

CCCCc1ccc2cccc(S(=O)(=O)O)c2c1
inactive: [1] | [2] | [3] | [4] | [5] | [6] | [20] | [7] | [8] | [9] | [10] | [11] | [13] | [14] | [15] | [16] | [17] | [18]

Nc1nc2c(ncn2CCC(CO)CO)c(=O)[nH]1
inactive: [1] | [2] | [3] | [4] | [5] | [6] | [7] | [8] | [9] | [10] | [11] | [12] | [13] | [14] | [15] | [16] | [17] | [18] | [19]

CCCCCCOC(=O)CC(CC(=O)OCCCCCC)(OC(=O)CCC)C(=O)OCCCCCC
inactive: [1] | [2] | [3] | [4] | [5] | [6] | [20] | [7] | [8] | [9] | [10] | [11] | [13] | [14] | [16] | [18]
